# Measurements: PubChem BioAssay (Tox21)
# Inconclusive results are not listed. Values without a mark were called inactive. Calls of active or inactive are those of the source. Calls come from the whole dose curve; as a rule, active = well fitted activation curve with a large enough effect in the signal ratio in the repeat runs, with a control signal flat (not every such curve was filed as active); inconclusive = weak or mixed curves; inactive = flat fitted curve, though single readings scatter; the % refers to the signal ratio.
# Experiment: qHTS assay for small molecule activators of the heat shock response signaling pathway (AID 743210)
# Conditions: HeLa HSE-bla reporter, beta-lactamase ratio, 5 h; series mostly up to 62.6 µM
# From the text: U.S. Tox21 Program National Center for Advancing Translational Sciences [NCATS] NIH Chemical Genomics Center [NCGC] U.S. Environmental Protection Agency [EPA] National Institutes of Environmental Health Sciences [NIEHS] National Toxicology Program [NTP] U.S. Food and Drug Administration [FDA] Tox21 Assay Overview: Various chemicals, environmental and physiological stress conditions may lead to the activation of heat shock response/ unfolded protein response (HSR/UPR). There are three heat shock transcription factors (HSFs) (HSF-1, -2, and -4) mediating transcriptional regulation of the human HSR. To identify the compounds that activate HSR signaling, HSE-bla HeLa cell line (Invitrogen, Carlsbad, CA, USA) containing a beta-lactamase reporter gene under the control of the heat shock response elements was used to screen the Tox21 10K compound library.
# Tox21 Assay Protocol Summary: The CellSensor HSE-bla HeLa cells (Invitrogen, Carlsbad, CA, USA) were dispensed at 1500 cells/6uL/well into 1536-well black wall/clear bottom plates using a Multidrop combi (Thermo Fisher Scientific, Waltham, MA) dispenser. After the assay plates were incubated at 37 C and 5% CO2 overnight, 23 nL of compounds dissolved in DMSO, positive controls or DMSO only was transferred to the assay plate by a Pintool station (Kalypsys, San Diego, CA). The plates were incubated at 37 C for 5 h. After 1 uL of LiveBLAzerTM B/G FRET substrate was added using a Flying Reagent Dispenser (Beckman Coulter, Indianapolis, IN, USA), the plates were incubated at room temperature for 2.5 h, and fluorescence intensity was measured by an Envision plate reader (PerkinElmer, Shelton, CT).
# % is set by controls: 0 for no effect and ±100 for the full control effect.
Structure (SMILES),outcome,activation
CC(C)(C)c1nnc(NS(=O)(=O)c2ccc(N)cc2)s1,inactive,
CC(CN)CC(C)(C)CCN (stereo not given),inactive,
COc1nccnc1NS(=O)(=O)c1ccc(N)cc1,inactive,
C=C(C)C(=O)OCCNC(C)(C)C,inactive,
O=C1c2ccccc2C(=O)c2cc(S(=O)(=O)O)ccc21,inactive,
NCCS,inactive,
CCCCC(CC)COCCO (stereo not given),inactive,
CCCCCCCCSCC,inactive,
CCCCCCCCOS(=O)(=O)O,inactive,
Cc1nc2n(c(=O)c1CCN1CCC(c3noc4cc(F)ccc34)CC1)CCC[C@H]2O,inactive,
N[C@@H](CCC(=O)Nc1ccc([N+](=O)[O-])cc1)C(=O)O,inactive,
C=C(C)C(=O)OCCN(CC)CC,inactive,
C=C(C)C(=O)OCC(C)(C)COC(=O)C(=C)C,inactive,
c1ccc2nccnc2c1,inactive,
O=S(=O)(O)c1cc(O)c2ccc(Nc3ccccc3)cc2c1,inactive,
O=S(O)(O)=S,,-0.665% [at 5.95 µM]
CC(=O)Nc1cccc(C)c1,inactive,
CC1(C)S[C@@H]2[C@H](N=CN3CCCCCC3)C(=O)N2[C@H]1C(=O)O,inactive,
COC(=O)[C@@H]1[C@H]2C[C@H]3c4[nH]c5ccccc5c4CCN3C[C@@H]2CC[C@@H]1O,inactive,
CN(C)C(=O)CNC(=O)Cc1ccccc1,inactive,

Structure (SMILES),outcome,activation
CC(C)=CCOC(=O)c1ccccc1,inactive,
Cc1ccc2ccc(Cl)cc2n1,inactive,
O=C(c1ccc(O)cc1)c1ccc(O)c(O)c1O,inactive,
CCOc1cc(NC(C)=O)ccc1C(=O)OC,inactive,
O=C(O)c1cc(Cl)cc([N+](=O)[O-])c1Cl,inactive,
CC1=CCC(C(C)C)=CC1,inactive,
OCCCCC(O)CO (stereo not given),inactive,
CCCN1C[C@H](CSC)C[C@@H]2c3cccc4[nH]cc(c34)C[C@H]21,inactive,
Oc1ccccc1-c1nnco1,inactive,
COc1ccc(-c2cc(=O)c3c(O)cc(O[C@@H]4O[C@H](CO[C@@H]5O[C@@H](C)[C@H](O)[C@@H](O)[C@H]5O)[C@@H](O)[C@H](O)[C@H]4O)cc3o2)cc1O,inactive,
CC(CC=O)CCCC(C)(C)O (stereo not given),inactive,
FC(F)(F)c1ccccc1-n1ccnc1,inactive,
Cc1c(I)c(=O)n(-c2ccccc2)n1C,inactive,
COc1cc2c(cc1OC)C(=O)CC2,inactive,
CN1C(C)(C)CCCC1(C)C,inactive,
CCCCOCCOC(=O)COc1nc(Cl)c(Cl)cc1Cl,inactive,
O=C(NCC(O)CO)c1c(I)c(C(=O)NCC(O)CO)c(I)c(N(CCO)C(=O)CO)c1I (stereo not given),inactive,
COc1cc2c(cc1OC)[C@@H]1CC(=O)[C@@H](CC(C)C)CN1CC2,inactive,
Cc1ccsc1/C=C/C1=NCCCN1C,inactive,
CCC(C)NC(N)=O (stereo not given),inactive,
